PTHR1 ag = PTHR1 (human) receptor agonism | 410,000 tested, 0.075% active | Potency, µM (series often up to 115 µM), without a hit: at the highest dose activation, actives largely listed as activators | HEK293 GP2 PTHR1 cells, GloSensor cAMP luminescence, 1 h | AID 743266; also: potency is read from the fitted curve at half-maximal effect; nearly all actives have a fitted effect of over 55% in size
Target sequence (Q03431 whole entry, looked up): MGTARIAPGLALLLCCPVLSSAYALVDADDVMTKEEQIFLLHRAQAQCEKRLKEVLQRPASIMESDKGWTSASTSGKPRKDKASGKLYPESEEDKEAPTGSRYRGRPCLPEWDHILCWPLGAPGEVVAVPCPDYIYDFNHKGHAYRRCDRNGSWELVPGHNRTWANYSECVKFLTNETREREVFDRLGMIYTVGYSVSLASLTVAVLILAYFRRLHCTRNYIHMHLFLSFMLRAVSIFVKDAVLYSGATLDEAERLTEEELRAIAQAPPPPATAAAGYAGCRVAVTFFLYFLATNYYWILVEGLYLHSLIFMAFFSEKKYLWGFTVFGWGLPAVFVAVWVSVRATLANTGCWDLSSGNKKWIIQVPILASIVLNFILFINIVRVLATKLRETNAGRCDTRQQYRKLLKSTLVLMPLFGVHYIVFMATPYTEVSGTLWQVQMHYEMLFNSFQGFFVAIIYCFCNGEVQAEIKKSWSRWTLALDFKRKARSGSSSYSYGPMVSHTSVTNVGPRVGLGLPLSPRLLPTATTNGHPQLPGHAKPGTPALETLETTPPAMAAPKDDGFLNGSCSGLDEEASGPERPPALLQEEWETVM
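HEK-293-derived GP2 cells expressing PTHR1 and a GloSensor cAMP reporter, 3,000/well, plated overnight, given luciferin plus IBMX (each 0.5 mM as added) for 1 h at 37 °C, then compound for 1 h at 37 °C. Luminescence was read after 15 min at room temperature.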
aSyn yeast inh = alpha-synuclein toxicity inhibition in yeast; Yeast expressing alpha-synuclein, growth rescue, BacTiter-Glo, 24 h; Potency, µM (doses to about 46.1 µM), without a hit: top-dose growth rescue (activation), actives largely listed as activators; 370,000 tested, 0.14% active; AID 652106; also: potency is read from the fitted curve at half-maximal effect; % of control where 0% means no effect; nearly all actives have a fitted effect of over 65% in size
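Galactose-induced alpha-syn yeast (OD600=0.02, raffinose-pregrown) + pinned cpd, 24 hr, 30 deg C; growth by BacTiter-Glo luminescence. Growth restoration scores as activation.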
TDP43 rescue = inhibitors of TDP-43 toxicity in yeast; 410,000 tested, 1.8% active; TDP-43 expressing yeast growth rescue, BacTiter-Glo, 24 h; Potency, µM (highest dose often 46.1 µM), for inactives: at the top dose growth rescue (activation), hits mostly activators; also: potency is read from the fitted curve at half-maximal effect; % of control where 0% means no effect; nearly all actives have a fitted effect of over 50% in size
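Yeast expressing TDP-43 (pregrown in raffinose, seeded at OD600=0.02 in galactose medium) exposed to compounds 24 hr at 30 deg C. Growth read by BacTiter-Glo luminescence; rescue of toxicity appears as increased signal.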
FUS yeast rescue = suppressors of FUS proteinopathy in yeast; Potency, µM (doses to about 76.6 µM), actives largely listed as activators; 390,000 tested, 0.24% active; AID 1347120; S. cerevisiae FUS-expressing, growth rescue, OD600, 24 h;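 also: potency is read from the fitted curve at half-maximal effect; plate controls were DMSO vehicle for no effect and reference control for full effect; nearly all actives have a fitted effect of over 55% in size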
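FUS-expressing yeast, raffinose-pregrown, induced in 2% galactose minimal medium at OD 0.005; compounds in a dilution series, 24hr at 30C. Growth restoration read as absorbance at 600 nm. CP55940 positive control, DMSO negative.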
LDHA block = inhibitors of human lactate dehydrogenase A; activity change, % (values are at about 110 or 230 µM); AID 1347041; 480,000 tested, 0.15% active; purified LDHA, NADH/diaphorase-resazurin fluorescence; stronger effect = lower value; in the data active = activity change below about -30%; inconclusive = mostly about -25% to -30%;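 also: plate controls were DMSO wells for no effect and wells without enzyme for full effect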
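Human LDH5 (2 nM) was incubated with 0.06 mM NADH and 0.2 mM pyruvate for 5 min at room temperature in Tris pH 7.4. Remaining NADH was coupled through diaphorase/resazurin, and resorufin fluorescence was read at 0 and 20 min.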
Abeta yeast res = A-beta toxicity reversal in yeast; Potency, µM (top dose mostly 46.1 µM), usual class: activators; AID 1347071; yeast expressing A-beta42, growth rescue, OD600, 48 h; response scale: 0% DMSO, 100% iron-clioquinol control; 410,000 tested, 0.063% active; also: potency is read from the fitted curve at half-maximal effect; nearly all actives have a fitted effect of over 55% in size
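Growth rescue measured by 600 nm absorbance after 48 h yeast culture at 30 C with compound. Values normalized between DMSO and an equimolar ferric chloride plus clioquinol control.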
Starred values were filed as active, the others as inactive; i = inactive; ? = inconclusive; · = not tested or not shown; [ ] = remark or other dose. This is a sample that favours compounds with a hit; in the whole collection about 1.9% have one here. Unless noted, calls follow the shape of the dose curve; as a rule, active = well fitted curve in the direction sought with a large enough effect; inconclusive = small, poorly fitted or top-dose-only effect, or another doubt; inactive = no such curve, though single readings can be large; an effect the other way counts as inactive or inconclusive.

SMILES	PTHR1 ag	aSyn yeast inh	TDP43 rescue	FUS yeast rescue	LDHA block	Abeta yeast res
COc1ccccc1N1CCN(CCN(C(=O)C2CCCCC2)c2ccccn2)CC1	-67%	3%	15%	i	-4	i
Cc1cccc(C(=O)NCCc2c[nH]c3ccc(Cl)cc23)c1	·	·	·	·	7	·
O=C(CS(=O)(=O)c1ccccc1)Nc1nc(-c2ccc(F)cc2)cs1	-46%	-6%	?	i	0	i
O=C(c1ccco1)N1CCN(/C=C/C(=O)C(F)(F)F)CC1	·	·	·	·	7	·
COc1ccc(N2CCN(C(=O)COc3cccc4ccccc34)CC2)cc1	i	15%	13µM*	·	1	i
Cc1ccc(OCC(=O)Nc2ccc3c(c2)OCCO3)cc1C	?	0%	-13%	i	4	i
CCN(C(=O)c1cccs1)c1ccccc1C	·	·	·	·	-4	·
COc1ccc(OCCSc2nnc3sc4ccccc4n23)cc1	-27%[57.5 µM]	12%	16µM*	i	-8	i
CCOC(=O)C1C(=O)C=C(c2ccc([N+](=O)[O-])cc2)CC1c1ccccc1 (stereo not given)	-2%[57.5 µM]	9%	20µM*	i	-13	i
O=C(Nc1nc(-c2ccco2)c(-c2ccco2)s1)C1CCC1	-8%	-30%	35µM*	i	1	i
CCCNC(=S)NC(C)C12CC3CC(CC(C3)C1)C2 (stereo not given)	·	·	·	·	-7	·
CCc1cccc(C)c1NC(=O)Cc1c[nH]c2ccccc12	·	·	·	·	1	·
CCc1ccc(S(=O)(=O)c2nnn(-c3cccc(C)c3)c2N)cc1	-27%	·	22µM*	i	-4	i
CC(C)C(Cl)=NOC(=O)Nc1ccc(F)cc1	-15%	-9%	13µM*	·	0	i
Cc1ccc(CNC(=O)C(C)n2nc(C)c3sc4ccccc4c3c2=O)cc1 (stereo not given)	45µM*	·	-13%	i	-4	i
CSC[C@H](NC(=O)Cc1c(C)c2cc3c(C)c(C)oc3cc2oc1=O)C(=O)N[C@@H](Cc1ccccc1)C(=O)O	-17%	1%	7%	i	1	i
O=C(Oc1ccc(C(=S)N2CCOCC2)cc1)c1cccc(Cl)c1	-19%	24%	13µM*	i	-2	i
CCCC(=O)Nc1ccc(C(=O)Nc2cc(C)cc(C)c2)cc1	·	·	·	·	-1	·
CC1(C)Cc2c(sc3nnn(Cc4ccc(Cl)cc4)c(=O)c23)CO1	-3%	10%	13µM*	·	5	i
O=C1c2ccccc2C(=O)c2c1cccc2N1CCCC1	-27%	-23%	14µM*	·	32	i
COc1ccc2c(c1)c(=O)c(S(=O)(=O)c1ccc(C)c(C)c1)cn2CC(=O)Nc1ccccc1	-24%	·	7%	13µM*	-6	i
CCn1ccc2c(OCC(=O)Nc3ccccc3C)cccc2c1=O	-8%	·	13µM*	i	1	i
CCOC(=O)CSc1nnc2c3ccccc3n(C)c2n1	i	-1%	13µM*	i	0	i
O=C1CCc2cc(NS(=O)(=O)c3ccc(Br)cc3)cc3c2N1CC3	-77%	3.2µM*	8%	i	-1	i
Cc1ccc(C(C(=O)NCc2ccccc2)N(Cc2cccs2)C(=O)c2ccc3c(c2)OCCO3)cc1 (stereo not given)	7%	3%	-14%	?	-7	i
COc1ccc([C@H]2CC(=O)C=C(c3cc(F)ccc3F)C2)cc1OC	-19%	7%	22µM*	i	0	i
COc1ccc([N+](=O)[O-])cc1NC(=O)CSCc1ccccc1C	-19%	5%	13µM*	·	-7	i
O=C(CSc1nnc(-c2cc3ccccc3cc2O)n1Cc1ccco1)N1CCc2ccccc2C1	-15%	9%	-20%	16µM*	3	i
NC(=S)NN=C1Cc2cccc3cccc1c23	i	-7%	0%	i	-1	i

High-throughput results deposited in PubChem BioAssay by National Center for Advancing Translational Sciences (NCATS).
